# Reference: PubChem BioAssay (NCI)
# The panel holds about 83,000 compounds, 20% with a hit somewhere; the sample as a whole holds those more often.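 Growth was measured after 48 h exposure to one concentration of compound in 96-well plates. Values under 10 count as active.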 Values without a mark were called inactive. Activity calls are given as the source filed them.
# Tested on: SK-MEL-28 melanoma
# Experiment: NCI-60 one-dose screen, 48 h (100 = growth as untreated, 0 = no growth, -100 = all killed)
# Conditions: 10 µM
row,SMILES,growth
1,Cc1c(O)cnc2nn(-c3ccccc3)c(=N)n12,112%
2,CC[N+](C)(CC)CCO,110%
3,CCOC(=O)C/C(C)=N\O,121%
4,COc1cc(CCN=Cc2ccccc2O)c([N+](=O)[O-])cc1OC,113%
5,O=[N+]([O-])c1ccc(CO)cc1,112%
6,O=C(Nc1ccccc1C(=O)NCC1CC1)c1cccs1,110%
7,COc1cc(CN)ccc1O,117%
8,CC(=O)OCC1OC(OC2=C(CC=C(C)C)C(=O)c3ccccc3C2=O)C(OC(C)=O)C(OC(C)=O)C1OC(C)=O (stereo not drawn),30.3%
9,O=[N+]([O-])c1ccccc1S(=O)c1ccccc1[N+](=O)[O-],100%
10,CC(=O)OCC1CCCO1 (stereo not drawn),108%
11,CC(C(=O)O)(C1CCCCC1)C1(O)CCCCC1 (stereo not drawn),107%
12,COc1cc(/C=C/C(=O)c2ccccc2)cc(OC)c1OC,82.3%
13,O=C1OC(c2ccc(F)cc2)CC1CN1CCOCC1 (stereo not drawn),109%
14,OC1OC(COC(c2ccccc2)(c2ccccc2)c2ccccc2)C(O)C(O)C1O (stereo not drawn),91.4%
15,O=C(NCCNC(=O)c1ccc(Cl)cc1Cl)c1ccc(Cl)cc1Cl,104%
16,CC(C)(N)COS(=O)(=O)O,96.3%
17,C=CCCCCCCCCCOC(C)=O,112%
18,O=C(NCc1ccco1)Nc1c(Cl)cc(Cl)cc1Cl,103%
19,CCOC(=O)C1=C(Nc2ccc(Br)cc2)C(=O)N(CC)C1,101%

row,SMILES,growth
1,CN(C)c1ccc(C(c2ccc(O)cc2)c2ccc(N(C)C)cc2)cc1,101%
2,S=C1NCc2cncnc2N1,107%
3,C/C(=N\NC(=O)c1ccccc1N)c1ccccc1O,60.9%
4,CC(C)(C)n1nc(C2CC2)c(Br)c1NC(=O)c1ccccc1F,100%
5,O=C(O)CCC(NC(=O)OCc1ccccc1)C(=O)O (stereo not drawn),109%
6,Nc1ccccc1SC(CC(=O)c1ccccc1)c1c(Cl)cccc1Cl (stereo not drawn),90.8%
7,O=C(O)CSCSCC(=O)O,97.8%
8,NC(CSC(c1ccccc1)(c1ccccc1)c1ccccc1)C(=O)O (stereo not drawn),57.9%
9,CCCCC1C(=O)N(c2ccccc2)N(c2ccccc2)C1=O,111%
10,CCCC[P+](c1ccccc1)(c1ccccc1)c1ccccc1,69.1%
11,CC(CN1CCCCC1)NC(=O)c1scnc1-c1ccccc1 (stereo not drawn),107%
12,COc1ccc(C(=O)C(Br)C(Br)C(=O)O)cc1 (stereo not drawn),108%
13,CCOC(=O)c1coc(C(=O)OCC)c1C(=O)OCC,117%
14,O=C(OCC(O)C1OC(c2ccccc2)OC(COC(=O)c2ccccc2)C1O)c1ccccc1 (stereo not drawn),104%
15,COc1ccc(/C(C#N)=C2C=C/C(=N/O)c3ccccc3\2)cc1,46.5%
16,Nc1ccc(N)c([N+](=O)[O-])c1,115%
17,Cc1ccccc1C1N=C2Oc3ccccc3C=C2C(=O)N1 (stereo not drawn),41.5%
18,O=C(Nc1ccccc1)OCCc1ccccc1,100%
19,Cc1cc(/C=C/c2ccc3cc(N(C)C)ccc3[n+]2C)c(C)n1-c1ccccc1,-63.9% (active)
